From PubChem BioAssay (EPA / NIEHS)
Records with an inconclusive call do not appear. Calls of active or inactive are those of the source. The calls were made as follows: active = hit-call score of the fitted dose curve at least 0.9, where 1 is the maximum; inconclusive = response in the unintended direction; inactive = score below 0.9.

Experiment: ACEA_AR_antagonist_AUC_viability: ACEA Biosciences xCELLigence Real-Time Cell Analysis on Androgen Receptor Antagonism for Viability (AID 2283776);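 also: 22Rv1 human prostate cancer cells growing on impedance electrode plates; area under impedance growth curve at 80 h after dosing as viability; hits lower the growth signal relative to DMSO meaning cytotoxicity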
Summary of the method: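 Viability endpoint from label-free cell-index monitoring: 22Rv1 cultures treated with an eight-point 1:4 dilution series starting at 100 uM final, AUC at 80 h fitted against DMSO.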

| Compound | outcome | AC50 |
| --- | --- | --- |
| COc1ccc(C)cc1N | inactive |  |
| CCCCCC(=O)O | inactive |  |
| COc1cc(-c2nc(NC(=O)c3cc4cc(C)cc(C)c4n3CC(=O)O)sc2CCC2CCCCC2)c(OC)cc1Cl |  | 9.23 µM (active) |
| CC1(C)CC(N=C=O)CC(C)(CN=C=O)C1 (stereo unspecified) | inactive |  |
| CCCCCCOCCO | inactive |  |
| C[Si]1(C)O[Si](C)(C)O[Si](C)(C)O[Si](C)(C)O1 | inactive |  |
| CCOc1ccc2c(c1)C(C)=CC(C)(C)N2 |  | 89.5 µM (active) |
| CC1=C(/C=C/C(C)=C/C=C/C(C)=C/CO)C(C)(C)CCC1 |  | 79.8 µM (active) |
| Cc1nc(-c2ccc3c(c2)CCN(CCC2CCC(NC(=O)/C=C/c4ccc(F)cc4)CC2)CC3)no1 (stereo unspecified) |  | 16.8 µM (active) |
| Cc1oc(-c2ccccc2)nc1CCOc1cccc2c1ccn2CCC(=O)O |  | 65.7 µM (active) |
| CNC(=O)[C@H]1O[C@@H](n2cnc3c(NCc4cc(Cl)ccc4OCc4cc(C)no4)ncnc32)[C@H](O)[C@@H]1N | inactive |  |
| Nc1ccc2c(c1)C(=O)c1ccccc1C2=O |  | 14.1 µM (active) |
| FC(F)(F)C(F)(F)C(F)(F)C(F)(F)C(F)(F)C(F)(F)CCI | inactive |  |
| CCOC(=O)C(C)(C)Oc1ccc(Cl)cc1 | inactive |  |
| C1CCC(SSC2CCCCC2)CC1 |  | 78.3 µM (active) |
| C[C@]12C=CC(=O)C=C1CC[C@@H]1[C@@H]2C(=O)C[C@@]2(C)[C@H]1CC[C@]2(O)C(=O)CO | inactive |  |
| COc1cc(/C=C/C(=O)CC(=O)/C=C/c2ccc(O)c(OC)c2)ccc1O |  | 23.2 µM (active) |
| O=C(O)Cc1ccccc1Nc1c(Cl)cccc1Cl |  | 50 µM (active) |
| COc1cccc2c1C(=O)c1c(O)c3c(c(O)c1C2=O)C[C@@](O)(C(=O)CO)C[C@@H]3O[C@H]1C[C@H](N)[C@H](O)[C@H](C)O1 |  | 0.0588 µM (active) |
| CCCCCCCCCCCCCCCCCC(=O)O |  | 25 µM (active) |
| Cc1cccc(C)c1O | inactive |  |
| CN[C@H]1CC[C@@H](c2ccc(Cl)c(Cl)c2)c2ccc(S(N)(=O)=O)cc21 |  | 15.7 µM (active) |
| COc1ccc2c(c1)c(CC(=O)O)c(C)n2C(=O)c1ccc(Cl)cc1 |  | 25.4 µM (active) |

Experiment: ACEA_ER_AUC_viability: ACEA Biosciences xCELLigence Real-Time Cell Analysis on Estrogen Receptor Agonism for Viability (AID 2283782);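 also: continuous compound exposure with impedance area under curve over 80 h; hit means loss of impedance signal meaning reduced cell growth or viability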
Summary of the method: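 T47D cells preconditioned in phenol red-free RPMI with charcoal-stripped FBS, then dosed with 8-point 1:4 series from 100 uM (up to 0.5% DMSO). Impedance monitored up to ~80 h; area-under-curve loss versus DMSO taken as viability.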

| Compound | outcome | AC50 |
| --- | --- | --- |
| COc1ccc(C)cc1N | inactive |  |
| COc1cc(-c2nc(NC(=O)c3cc4cc(C)cc(C)c4n3CC(=O)O)sc2CCC2CCCCC2)c(OC)cc1Cl |  | 11.4 µM (active) |
| CCOc1ccc2c(c1)C(C)=CC(C)(C)N2 | inactive |  |
| CC1=C(/C=C/C(C)=C/C=C/C(C)=C/CO)C(C)(C)CCC1 | inactive |  |
| Nc1nc(N)c2nc(CNc3ccc(C(=O)N[C@@H](CCC(=O)O)C(=O)O)cc3)cnc2n1 |  | 40.1 µM (active) |
| Cc1ccc(C)c(O)c1C | inactive |  |
| CCCCCCC(=O)OCC | inactive |  |
| Nc1ccccc1N | inactive |  |
| Cc1nc(-c2ccc3c(c2)CCN(CCC2CCC(NC(=O)/C=C/c4ccc(F)cc4)CC2)CC3)no1 (stereo unspecified) | inactive |  |
| CCNc1cccc(C)c1 | inactive |  |
| Cc1oc(-c2ccccc2)nc1CCOc1cccc2c1ccn2CCC(=O)O | inactive |  |
| CNC(=O)[C@H]1O[C@@H](n2cnc3c(NCc4cc(Cl)ccc4OCc4cc(C)no4)ncnc32)[C@H](O)[C@@H]1N | inactive |  |
| CC(=O)OC/C=C(\C)CCC=C(C)C | inactive |  |
| Cc1ccc(C(C)C)c(O)c1 | inactive |  |
| Cc1ccc(Cl)cc1 | inactive |  |
| FC(F)(F)C(F)(F)C(F)(F)C(F)(F)C(F)(F)C(F)(F)CCI | inactive |  |
| O=C(N[C@@H](Cc1ccccc1)[C@@H](O)C(=O)N1C[C@@H](O)[C@@H](O)C1)c1cc2cc(Cl)ccc2[nH]1 |  | 55.2 µM (active) |
| C1CCC(SSC2CCCCC2)CC1 |  | 92.3 µM (active) |
| CNCc1cc(F)ccc1Oc1ccc(Cl)c(Cl)c1 |  | 29.9 µM (active) |
| COc1cc(/C=C/C(=O)CC(=O)/C=C/c2ccc(O)c(OC)c2)ccc1O | inactive |  |
| CN1CCN(Cc2cc(-c3ccc4[nH]c(=O)oc4c3)co2)[C@@H](c2ccc(F)cc2)C1 |  | 50.8 µM (active) |
| COc1cccc2c1C(=O)c1c(O)c3c(c(O)c1C2=O)C[C@@](O)(C(=O)CO)C[C@@H]3O[C@H]1C[C@H](N)[C@H](O)[C@H](C)O1 | inactive |  |
| Oc1ccc2c(c1)OC[C@@H](N1CCC(O)(c3ccc(F)cc3)CC1)[C@H]2O | inactive |  |
| Clc1cc(Cl)c(Cl)cc1Cl | inactive |  |
| Cc1cc(=O)[nH]c(=S)[nH]1 | inactive |  |
| COc1ccc(S(=O)(=O)N2C(=O)[C@@](c3ccccc3OC)(N3C[C@H](O)C[C@H]3C(=O)N(C)C)c3cc(Cl)ccc32)c(OC)c1 |  | 24.3 µM (active) |
| Cc1cccc(C)c1O | inactive |  |
| CN[C@H]1CC[C@@H](c2ccc(Cl)c(Cl)c2)c2ccc(S(N)(=O)=O)cc21 |  | 10.9 µM (active) |
